Source: PubChem (National Center for Advancing Translational Sciences (NCATS))
RORgamma inh: qHTS for inhibitors of ROR gamma transcriptional activity. Drosophila S2 Gal4-RORgamma UAS-luciferase reporter, 20 h. Potency, µM (doses to about 53.6 µM), for the others: at the top dose activity change, negative = inhibition, hits mostly inhibitors. Nuclear receptor ROR-gamma (Mus musculus), P51450. actives 5.4% (n = 310,000). AID 2551, 2010; further: nearly all actives have a fitted effect of over 60% in size
Target sequence (P51450 whole entry, looked up, the tested form may be a part): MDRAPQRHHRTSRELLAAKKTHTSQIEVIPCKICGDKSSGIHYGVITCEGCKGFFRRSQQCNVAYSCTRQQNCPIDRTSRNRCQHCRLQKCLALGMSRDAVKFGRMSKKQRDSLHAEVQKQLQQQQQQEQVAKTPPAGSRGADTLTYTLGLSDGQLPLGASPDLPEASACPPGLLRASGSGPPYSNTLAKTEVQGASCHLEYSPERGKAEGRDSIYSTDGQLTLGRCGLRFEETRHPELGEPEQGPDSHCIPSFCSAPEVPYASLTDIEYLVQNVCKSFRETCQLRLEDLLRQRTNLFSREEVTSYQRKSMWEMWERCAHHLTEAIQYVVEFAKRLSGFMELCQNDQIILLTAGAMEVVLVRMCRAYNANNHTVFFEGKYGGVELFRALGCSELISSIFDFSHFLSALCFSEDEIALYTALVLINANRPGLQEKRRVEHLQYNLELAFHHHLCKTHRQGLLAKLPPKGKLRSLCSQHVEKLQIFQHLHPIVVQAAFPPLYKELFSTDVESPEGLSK
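Drosophila Schneider cells stably carrying a metallothionein-driven Gal4 DBD–ROR gamma fusion and a UAS-Photinus luciferase reporter were exposed to compound for 1 hr, then induced with copper sulfate (700 uM final) for 20 hr at ambient temperature before luminescence reading.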
Tau fluor cs: Counterscreen qHTS for Inhibitors of Tau Fibril Formation, Fluorescence Polarization; tau K18 P301L Alexa594 fluorescence, heparin fibrillization; Potency, µM (highest dose often 57.7 µM), inactives show top-dose activity change, negative = decrease; actives 0.93% (n = 280,000); further: nearly all actives have a fitted effect of over 55% in size
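Human tau K18 P301L (15 uM unlabeled, 0.24 uM Alexa 594-labeled) in 100 mM sodium acetate pH 7 with 20 uM heparin, 6 hr at 37 C. ThT 30 uM added, 1 hr ambient; Alexa 594 FP and total fluorescence read at 555/632 nm.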
Gal4-VP16 FLuc: VP16 counterscreen qHTS for inhibitors of ROR gamma transcriptional activity | Drosophila S2 Gal4-VP16 UAS-luciferase, luminescence, 20 h | Potency, µM (top dose mostly 53.6 µM), inactives show at the highest dose activity, negative = inhibition, actives largely listed as inhibitors | actives 3.5% (n = 310,000);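 further: Gal4-VP16 expression switched on by copper sulfate through the metallothionein promoter; nearly all actives have a fitted effect of over 50% in size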
Tau fibril FP: qHTS for Inhibitors of Tau Fibril Formation, Fluorescence Polarization; K18 P301L tau heparin fibrillization, Alexa594 FP, 6 h; Potency, µM (highest dose often 57.7 µM), for inactives: at the highest dose activity, negative = inhibition, actives largely listed as inhibitors; actives 0.39% (n = 280,000); AID 1468, 2008; further: nearly all actives have a fitted effect of over 55% in size
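Compound effects on tau fibrillization are measured by Alexa 594 fluorescence polarization (ex 555, em 632 nm). K18 P301L tau is used at 15 uM with 0.24 uM labeled tracer, and 20 uM heparin induces aggregation over 6 hr at 37 C.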
Tau fibril ThT: qHTS for Inhibitors of Tau Fibril Formation, Thioflavin T Binding | Microtubule-associated protein tau (Homo sapiens), P10636 | recombinant tau K18 P301L, heparin-induced fibrillization, ThT fluorescence | Potency, µM (top dose mostly 57.4 µM), without a hit: at the highest dose activity, negative = inhibition, actives largely listed as inhibitors | actives 2.1% (n = 270,000) | AID 1460, 2008; further: nearly all actives have a fitted effect of over 55% in size
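ThT emission at 510 nm, taken 1 hr after adding 30 uM dye, quantifies aggregates formed when 20 uM heparin acts on human tau K18 P301L for 6 hr at 37 C.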
An asterisk follows results filed as active; ? = inconclusive; · = no result given; [ ] = remark or other dose. In the library only some 7.3% were active in any assay of this set; here they are far more common. The call rests on the fitted dose curve; in most records, active means well fitted curve in the direction sought with a large enough effect; inconclusive means small, poorly fitted or top-dose-only effect, or another doubt; inactive means no such curve, though single readings can be large; an effect the other way counts as inactive or inconclusive. On the % scale 0 is the no-effect control and ±100 the full control effect; potency means the concentration at half of the fitted maximal effect.

SMILES	RORgamma inh	Tau fluor cs	Gal4-VP16 FLuc	Tau fibril FP	Tau fibril ThT
Cc1ccc(NC(=O)c2ccc(F)c(S(=O)(=O)NCCc3ccccc3)c2)cc1F	·	7.1µM*[quencher]	·	25µM*	10%
O=C(NCCSCc1ccccc1Cl)C1CCN(S(=O)(=O)Cc2ccccc2)CC1	·	12%	·	3%	5%
CCOc1ccc(N2C(=O)CC(N)C2=O)cc1 (configuration not stated)	1.1µM*	-6%	3.2µM*	-3%	?
CCCCn1c(-c2csc3ccccc23)n[nH]c1=S	7.9µM*	-12%	?	0%	-14%
Cn1c2ccccc2c2cnn(CC(=O)Nc3ccccc3F)c(=O)c21	·	3%	·	-3%	0%
c1cncc(CSc2nnc(-c3cccnc3)n2Cc2ccco2)c1	5%	-1%	0%	6%	-3%
Cc1ccc(S(=O)(=O)Nc2cc(=O)[nH]c(SCC(=O)Nc3cccc(C)c3)n2)cc1	11%	?	-11%	16µM*	·
Cc1nc([N+](=O)[O-])c(Br)n1CC(=O)c1ccc(Cl)cc1	10µM*	?	?	-3%	?
O=C(Cn1nnc(-c2cccc(C(F)(F)F)c2)n1)NCc1ccc(F)cc1	·	1%	·	-7%	3%
Cc1ccccc1NC1=C(Cl)C(=O)OC1OC(=O)c1ccco1 (configuration not stated)	10µM*	-26%	-28%	-4%	?
Cc1ccc(NC(=S)NC(=O)c2ccc(F)cc2)cc1S(=O)(=O)Nc1ccccc1Cl	4.5µM*	-29%	6.3µM*	-26%	-2%
F[Si-2](F)(F)(F)(F)F	1%[10 µM]	·	4%	·	·
COc1ccc(Br)cc1/C=N/n1c(-c2ccccc2)n[nH]c1=S	?	·	-20%	·	·
Cc1ccc(CNc2ccc(-c3nc(C(C)C)no3)cc2[N+](=O)[O-])cc1	·	12%	·	-9%	9%
CC(=O)Oc1ccc(/C=C2/CCc3ccccc3C2=O)cc1	8.9µM*	-18%	10µM*	-9%	?
CCOC(=O)N1CCc2c(sc3c2c(=O)n(CCc2ccccc2)c(=O)n3Cc2cc(C)ccc2C)C1	·	-1%	·	-4%	-7%
Cc1cc(C)c2c(CC(=O)Nc3ccc(S(=O)(=O)N4CCCCC4)cc3)coc2c1	·	?	·	?	12%
Oc1ccc(Br)cc1/C=N/NC(=S)NCCc1ccccc1	16µM*	·	16µM*	·	·
COc1cccc(C(=O)Nc2nc3c(s2)CN(C)CC3)c1	15%	-6%	13µM*	2%	-2%
CCCSc1nnc2c(n1)OC(c1sccc1C)Nc1ccccc1-2 (configuration not stated)	·	-5%	·	0%	-5%
O=C(Nc1ccc(OC(F)F)cc1)Nc1cccc(C(F)(F)F)c1	?	?	25µM*	25µM*	-5%
Cc1cc(NC(=O)CN2CCOCC2)n(-c2nc3ccccc3s2)n1	3.5µM*	-8%	1%	-18%	-9%
O=C(NC(=S)NCCc1ccccc1)c1cccc(Cl)c1	13µM*	·	18µM*	·	·
COc1cccc(/C=N/NC(=O)c2cc3cc([N+](=O)[O-])ccc3s2)c1O	1.4µM*	?	2.5µM*	11%	2.2µM*
COc1cccc(/C=C/c2nc(C#N)c(NCCc3ccc(OC)c(OC)c3)o2)c1	·	13µM*[quencher]	·	?	?
C/C(=N\NC(=O)c1ccoc1C)c1ccc(Br)s1	6.3µM*	·	11µM*	·	·
CC(=O)Nc1cccc(NC(=O)c2csc(C)c2)c1	-16%	·	-9%	·	·
O=C(COC(=O)C1C2CC3OC(=O)C1C3C2)Nc1cccc(Cl)c1 (configuration not stated)	2%	·	2%	·	·
